Measurements from PubChem BioAssay AID1159580 (chemical genetic matrix, 2015).
Several values for one entry are separate records, joined by “and”; a condition that tells them apart may be missing. Equal values may be shown once. About 2,000 (36%) of roughly 5,500 compounds were called active. Roughly 18% stayed inconclusive and do not appear here. No stated cut-off is given here; in the data, active means normalized growth mostly below about 0.91 (no sharp cut-off); inconclusive means no clear call, values can overlap the other calls; inactive means mostly above about 0.92. Some of the results follow.

Assay: chemical genetic growth profiling, strain panel (AID 1159580);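 further: tested at 20 µM; growth read once vehicle control cultures reached saturation at 30 °C; 1 = growth at the plate median or of vehicle wells; lower values mean less growth of the strain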
Settings: S. cerevisiae deletion strains, growth OD

Measured: normalized growth

C[C@]12C=CC(=O)C=C1CCC1C2CC[C@]2(C)C(=O)CCC12 (stereo partly drawn)
inactive: locus YAL021C, strain ccr4, active compounds read low 0.97 | locus YAL026C, strain drs2, active compounds read low 0.983 | locus YAL030W, strain snc1, active compounds read low 0.976 | locus YBL061C, strain skt5, active compounds read low 0.971 | locus YBR009C, strain hhf1, active compounds read low 0.966 | locus YBR021W, strain FUR4, active compounds read low 0.986 | locus YBR023C, strain chs3, active compounds read low 0.979 | locus YBR171W, strain sec66, active compounds read low 0.987 | locus YBR229C, strain ROT2, active compounds read low 0.992 | locus YBR231C, strain swc5, active compounds read low 0.982 | locus YBR279W, strain paf1, active compounds read low 0.982 | locus YCL011C, strain gbp2, active compounds read low 0.988 | locus YCL016C, strain dcc1, active compounds read low 0.976 | locus YCL029C, strain bik1, active compounds read low 0.992 | locus YCL061C, strain MRC1, active compounds read low 0.972 | locus YCL069W, strain vba3, active compounds read low 0.981 | locus YCR088W, strain abp1, active compounds read low 0.98 | locus YDL005C, strain med2, active compounds read low 0.977 | locus YDL035C, strain GPR1, active compounds read low 1.03 | locus YDL040C, strain nat1, active compounds read low 0.985 | locus YDL074C, strain BRE1, active compounds read low 1.01 | locus YDL101C, strain DUN1, active compounds read low 1.01 | locus YDL134C, strain PPH21, active compounds read low 1.01 | locus YDL185W, strain tfp1, active compounds read low 1 | locus YDL192W, strain arf1, active compounds read low 0.981 | locus YDR001C, strain nth1, active compounds read low 0.984 | locus YDR069C, strain doa4, active compounds read low 0.978 | locus YDR101C, strain arx1, active compounds read low 0.981 | locus YDR137W, strain rgp1, active compounds read low 1.04 | locus YDR150W, strain NUM1, active compounds read low 1.01 | locus YDR159W, strain sac3, active compounds read low 0.928 | locus YDR162C, strain NBP2, active compounds read low 1.03 | locus YDR195W, strain ref2 0.935 | locus YDR297W, strain sur2, active compounds read low 0.972 | locus YDR318W, strain mcm21, active compounds read low 0.992 | locus YDR334W, strain swr1, active compounds read low 0.976 | locus YDR335W, strain msn5, active compounds read low 0.988 | locus YDR388W, active compounds read low 0.981 | locus YDR392W, strain spt3, active compounds read low 0.877 | locus YDR502C, strain sam2, active compounds read low 0.976 | locus YEL003W, strain gim4, active compounds read low 0.988 | locus YEL037C, strain rad23, active compounds read low 0.989 | locus YEL061C, strain CIN8 (second series), active compounds read low 0.988 | locus YEL061C, strain CIN8, active compounds read low 0.995 | locus YER015W, strain faa2, active compounds read low 0.981 | locus YER016W, strain bim1, active compounds read low 0.981 | locus YER110C, active compounds read low 0.984 | locus YER111C, strain swi4, active compounds read low 0.986 | locus YER155C, strain BEM2 (second series), active compounds read low 0.949 | locus YER155C, strain BEM2, active compounds read low 0.979 | locus YER167W, strain BCK2, active compounds read low 0.986 | locus YFR010W, strain ubp6, active compounds read low 0.988 | locus YGL078C, strain dbp3, active compounds read low 0.986 | locus YGL086W, strain mad1, active compounds read low 0.983 | locus YGL167C, strain pmr1, active compounds read low 0.976 | locus YGL173C, strain kem1, active compounds read low 0.98 | locus YGL227W, strain vid30, active compounds read low 0.984 | locus YGL240W, strain doc1, active compounds read low 0.926 | locus YGL248W, strain PDE1, active compounds read low 0.995 | locus YGL253W, strain hxk2, active compounds read low 0.987 | locus YGR078C, strain PAC10, active compounds read low 1.02 | locus YGR135W, strain pre9, active compounds read low 0.996 | locus YGR229C, strain SMI1, active compounds read low 1.07 | locus YGR252W, strain gcn5, active compounds read low 0.988 | locus YHR013C, strain ard1, active compounds read low 0.951 | locus YHR027C, strain rpn1, active compounds read low 0.99 | locus YHR030C, strain SLT2, active compounds read low 1.01 and 0.976 | locus YHR079C, strain IRE1 (second series), active compounds read low 0.987 | locus YHR079C, strain IRE1, active compounds read low 0.978 | locus YHR094C, strain hxt1, active compounds read low 0.981 | locus YHR129C, strain ARP1, active compounds read low 1 | locus YHR142W, strain chs7, active compounds read low 0.995 | locus YHR200W, strain rpn10, active compounds read low 0.976 | locus YIL066C, strain RNR3, active compounds read low 1.01 | locus YIL073C, strain SPO22, active compounds read low 1.04 | locus YIL125W, strain kgd1, active compounds read low 0.975 | locus YIR030C, strain dcg1, active compounds read low 0.992 | locus YJL092W, strain hpr5, active compounds read low 0.985 | locus YJL095W, strain BCK1 (second series), active compounds read low 0.98 | locus YJL095W, strain BCK1, active compounds read low 1 and 0.98 | locus YJL115W, strain asf1, active compounds read low 0.977 | locus YJL129C, strain trk1, active compounds read low 0.985 | locus YJL134W, strain LCB3, active compounds read low 1.01 | locus YJL154C, strain vps35, active compounds read low 0.998 | locus YJL164C, strain tpk1, active compounds read low 0.976 | locus YJL166W, strain qcr8, active compounds read low 0.957 | locus YJL168C, strain set2, active compounds read low 0.978 | locus YJL187C, strain SWE1 (second series), active compounds read low 1.02 | locus YJL187C, strain SWE1, active compounds read low 0.979 | locus YJR043C, strain POL32, active compounds read low 1.03 | locus YJR066W, strain TOR1, active compounds read low 0.937 | locus YKL009W, strain mrt4, active compounds read low 1 | locus YKL068W, active compounds read low 1 | locus YKL085W, strain MDH1 (second series), active compounds read low 0.993 | locus YKL085W, strain MDH1, active compounds read low 0.993 | locus YKL160W, strain elf1, active compounds read low 0.985 | locus YKR001C, strain vps1, active compounds read low 0.986 | locus YKR026C, strain gcn3, active compounds read low 0.962 | locus YKR091W, strain srl3, active compounds read low 0.976 | locus YLL001W, strain dnm1, active compounds read low 0.969 | locus YLL026W, active compounds read low 0.981 | locus YLL041C, strain sdh2, active compounds read low 0.981 | locus YLR027C, strain aat2, active compounds read low 0.984 | locus YLR039C, strain RIC1, active compounds read low 1.27 | locus YLR058C, strain SHM2, active compounds read low 0.993 | locus YLR102C, strain apc9, active compounds read low 0.997 | locus YLR113W, strain HOG1, active compounds read low 0.966 | locus YLR221C, strain rsa3, active compounds read low 0.977 | locus YLR258W, strain gsy2, active compounds read low 0.973 | locus YLR262C, strain YPT6 (second series), active compounds read low 1.05 | locus YLR262C, strain YPT6, active compounds read low 1.23 | locus YLR268W, strain sec22, active compounds read low 0.997 | locus YLR320W, strain mms22, active compounds read low 0.946 | locus YLR330W, strain CHS5, active compounds read low 1 | locus YLR342W, strain FKS1 (second series), active compounds read low 0.958 | locus YLR342W, strain FKS1, active compounds read low 0.976 | locus YLR357W, strain rsc2, active compounds read low 1.01 | locus YLR370C, strain arc18, active compounds read low 0.977 | locus YLR371W, strain rom2, active compounds read low 0.993 | locus YLR384C, strain iki3, active compounds read low 0.983 | locus YLR418C, strain cdc73, active compounds read low 0.968 | locus YML016C, strain PPZ1, active compounds read low 0.994 | locus YML032C, strain rad52, active compounds read low 0.996 | locus YML120C, strain ndi1, active compounds read low 0.983 | locus YML124C, strain tub3, active compounds read low 0.982 | locus YMR058W, strain fet3, active compounds read low 0.979 | locus YMR078C, strain ctf18, active compounds read low 0.974 | locus YMR125W, strain sto1, active compounds read low 0.997 | locus YMR129W, active compounds read low 0.991 | locus YMR205C, strain PFK2, active compounds read low 0.963 | locus YMR223W, strain ubp8, active compounds read low 0.98 | locus YMR231W, strain pep5, active compounds read low 0.986 | locus YMR263W, strain SAP30, active compounds read low 0.99 | locus YMR307W, strain GAS1, active compounds read low 1.16 | locus YNL067W, strain RPL9B, active compounds read low 1.02 | locus YNL071W, strain lat1, active compounds read low 0.977 | locus YNL128W, strain TEP1, active compounds read low 1.02 | locus YNL153C, strain GIM3, active compounds read low 1.01 | locus YNL183C, strain NPR1, active compounds read low 0.897 | locus YNL209W, strain ssb2, active compounds read low 0.985 | locus YNL233W, strain BNI4, active compounds read low 0.994 | locus YNL248C, strain rpa49, active compounds read low 0.991 | locus YNL250W, strain rad50, active compounds read low 0.99 | locus YNL271C, strain bni1, active compounds read low 0.989 | locus YNL298W, strain CLA4, active compounds read low 0.981 | locus YNL307C, strain MCK1, active compounds read low 0.982 | locus YNL322C, strain KRE1 (second series), active compounds read low 0.978 | locus YNR049C, strain mso1, active compounds read low 0.983 | locus YNR052C, strain pop2, active compounds read low 0.989 | locus YOL006C, strain TOP1, active compounds read low 0.98 | locus YOL012C, strain htz1 1.46 | locus YOL147C, strain pex11, active compounds read low 0.997 | locus YOR001W, strain rrp6, active compounds read low 0.98 | locus YOR061W, strain CKA2, active compounds read low 0.996 | locus YOR069W, strain VPS5, active compounds read low 0.998 | locus YOR070C, strain gyp1, active compounds read low 0.989 | locus YOR080W, strain dia2, active compounds read low 0.972 | locus YOR083W, strain WHI5, active compounds read low 0.983 | locus YOR106W, strain vam3, active compounds read low 0.982 | locus YOR136W, strain idh2, active compounds read low 0.987 | locus YOR144C, strain elg1, active compounds read low 0.977 | locus YOR184W, strain ser1, active compounds read low 0.985 | locus YOR231W, strain MKK1, active compounds read low 0.98 | locus YOR265W, strain rbl2, active compounds read low 0.983 | locus YOR270C, strain vph1, active compounds read low 0.941 | locus YOR290C, strain snf2, active compounds read low 0.943 | locus YOR316C, strain cot1, active compounds read low 0.984 | locus YPL051W, strain arl3, active compounds read low 0.998 | locus YPL055C, strain LGE1, active compounds read low 1.02 | locus YPL078C, strain atp4, active compounds read low 0.989 | locus YPL106C, strain sse1, active compounds read low 0.958 | locus YPL240C, strain hsp82, active compounds read low 0.965 | locus YPL256C, strain CLN2, active compounds read low 0.98 | locus YPR119W, strain clb2, active compounds read low 0.975 | locus YPR141C, strain kar3, active compounds read low 0.982 | locus YPR163C, strain tif3, active compounds read low 0.992 | locus YPR167C, strain met16, active compounds read low 0.981 | strain wtn01, active compounds read low 0.99
